Cycloheximide cs – affects cycloheximide protein synthesis inhibition readout, counter-screen; cell reporter, cycloheximide protein synthesis inhibition counterscreen; max response, %; 300,000 compounds, 12% hits; AID 2314; in the data active = max response mostly above about 13%, no sharp cut-off; inactive = mostly below about 14%; note: read at 38.3 µM for the half of the compounds with a filed dose; 0% is about no effect
SARS PLpro yeast – blocks SARS-CoV papain-like protease in a yeast assay; S. cerevisiae expressing SARS-CoV PLpro, growth rescue; Potency, µM (titrated, usually from 32.9 µM), without a hit: at the top dose activity, positive = growth rescue, hits mostly activators; 330,000 compounds, 0.19% hits; calls by dose curve; note: potency is the fitted concentration of half-maximal effect; 0% is about no effect; nearly all actives have a fitted effect of over 55% in size
AMA1 RON2 block – AMA1-RON2 (P. falciparum) interaction inhibition; AlphaScreen AMA1-biotinylated RON2 peptide binding; Potency, µM (highest dose often 58.2 µM), for inactives: at the highest dose activity change, negative = inhibition, usual class: inhibitors; 360,000 compounds, 0.2% hits; AID 720542;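 note: potency is the fitted concentration of half-maximal effect; 0% = vehicle wells and -100% = peptide control; nearly all actives have a fitted effect of over 45% in size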
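AMA1 (3D7) with his tag at 25 nM final met compounds first, then biotinylated RON2 peptide at 25 nM; detection used donor plus acceptor beads, 10 µg/mL apiece, read by AlphaScreen after 30 min at room temperature.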
AmpC inh detg – inhibitors of E. coli AmpC beta-lactamase with detergent | AmpC hydrolysis of nitrocefin, absorbance 480 nm, 0.01% Triton | AID 485294 | P00811 | Potency, µM (titrated, usually from 114 µM), for the others: at the top dose activity change, negative = inhibition, hits mostly inhibitors | 370,000 compounds, 0.041% hits;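 note: potency is the fitted concentration of half-maximal effect; 0% = no-compound wells and -100% = no-enzyme wells; nearly all actives have a fitted effect of over 25% in size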
Target sequence (P00811 whole entry, looked up): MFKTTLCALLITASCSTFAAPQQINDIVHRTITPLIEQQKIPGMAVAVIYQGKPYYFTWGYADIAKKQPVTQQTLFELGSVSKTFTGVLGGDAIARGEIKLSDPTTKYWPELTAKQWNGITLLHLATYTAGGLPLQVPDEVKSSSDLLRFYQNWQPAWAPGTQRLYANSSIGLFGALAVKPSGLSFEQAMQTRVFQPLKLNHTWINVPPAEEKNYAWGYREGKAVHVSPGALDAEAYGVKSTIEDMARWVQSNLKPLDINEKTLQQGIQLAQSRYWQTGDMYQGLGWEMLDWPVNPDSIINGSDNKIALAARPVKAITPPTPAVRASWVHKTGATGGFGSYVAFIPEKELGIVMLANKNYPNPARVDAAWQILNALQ
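20 mM phosphate pH 7.0 + 0.01% (detergent screen) or 0.0001% Triton X-100; 5.3 nM AmpC reagent; cpd preinc 15 min RT; nitrocefin (800 uM stock) to start; A480 q20 s × 4 min; Activity was normalised to no-enzyme and no-compound control wells.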
Shiga inhibitor – Shiga toxin inhibition | Vero cells, Shiga toxin protein synthesis inhibition reporter | inhibition, % at 38.7 µM | 290,000 compounds, 9.2% hits | AID 2315; in the data active = inhibition mostly above about 28%, no sharp cut-off; inactive = mostly below about 43%; note: 0% is about no effect
AmpC no deterg – AmpC beta-lactamase inhibition without detergent | P00811 | AmpC nitrocefin hydrolysis, absorbance 480 nm, 0.0001% Triton | Potency, µM (titrated, usually from 57.1 µM), for inactives: at the highest dose activity change, negative = inhibition, usual class: inhibitors | 330,000 compounds, 0.52% hits | AID 485341;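 note: potency is the fitted concentration of half-maximal effect; plate controls were no compound for no effect and no enzyme for full effect; nearly all actives have a fitted effect of over 20% in size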
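AmpC (5.3 nM in the dispensed reagent) in 20 mM phosphate pH 7.0 with 0.01% (detergent screen) or 0.0001% Triton X-100 was preincubated with compounds for 15 min at room temperature. Nitrocefin was then added from an 800 uM solution, and hydrolysis was followed at 480 nm.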
Numbers without * were called inactive; ? = inconclusive; / = not tested or not shown; + = active, no number; [ ] = another dose, or the depositor's remark. Only a selection was taken, and hits are over-represented in it overall. Unless noted, calls come from the whole dose curve; as a rule, active = well fitted curve in the direction sought with a large enough effect; inconclusive = small, poorly fitted or top-dose-only effect, or another doubt; inactive = no such curve, though single readings can be large; an effect the other way counts as inactive or inconclusive.

SMILES | Cycloheximide cs | SARS PLpro yeast | AMA1 RON2 block | AmpC inh detg | Shiga inhibitor | AmpC no deterg
O=C(NCCc1ccccc1)c1cnc2n(c1=O)CCS2 | 34.4* | 1.9% | 1.9% | 2.5% | 110.9* | -20.5%
CCC(=O)Nc1ccc(NC(=O)c2ccccc2)nc1 | 24.9* | -1.2% | -10.3% | 1.2% | 70.4* | -30.1%
CC(C)(C)OC(=O)N1CCc2onc(-c3ccc(-n4cc(C5=CCCCC5)nn4)cc3)c2C1=O | / | / | -4.7% | / | / | /
O=C(CCl)N1c2ccccc2Oc2ccc3ccccc3c21 | / | / | -26.0% | / | / | /
Cc1nnc(SCC(=O)Nc2nsc(-c3ccccc3)n2)s1 | 15.5* | -5.8% | -2.6% | -8.4% | 29.6 | -14.1%
CC(c1ccco1)N(C(=O)COc1ccc(Cl)cc1)c1ccccn1 (stereo not given) | 39.1* | -12.0% | -10.9% | 1.7% | 134.6* | -7.3%
COC(=O)c1ccc(CNc2ccc(C(C)=O)cc2)cc1 | / | / | 5.9% | / | / | /
CC(OC(=O)c1ccc2c(=O)n3c(nc2c1)CCC3)C(=O)Nc1ccc(C(N)=O)cc1 (stereo not given) | / | 2.0%[6.58 µM] | -10.0% | -19.8% | / | -5.9%
CN(C=O)c1cc([N+](=O)[O-])ccc1OCc1ccccc1 | / | / | -4.7% | / | / | /
OC(CNCc1ccccc1)Cn1ccc2ccccc21 (stereo not given) | -6.1 | 10.1% | -24.6% | 1.4% | -17.4 | 17.8µM*
O=C(COc1ccc(Br)cc1Cl)N1CCN(c2ncccn2)CC1 | / | 1.6% | -10.8% | -7.3% | / | 37.8%
Cc1ccc(-c2cc(C(F)F)nc(NCC3CCCO3)n2)cc1 (stereo not given) | 15.6* | -60.5% | 31.6% | -7.6% | 47.8* | 24.9%
COc1ccc(NC(=O)c2coc(=O)c3ccccc23)cc1OC | / | / | / | 5.3% | / | /
O=C(NCC1COc2ccccc2O1)c1ccc(Cl)cc1 (stereo not given) | 16.1* | -8.1% | -2.2% | ? | 38.7 | -20.8%
O=C1NC(=Nc2ccccc2)SC1(CO)CO | -1.1 | -1.2% | 7.5% | ? | -6.0 | -4.2%
C=CCOc1cccc(CNc2cccc(C(=O)O)c2)c1 | 29.4* | 4.5% | -0.6% | -5.3% | 103.7* | -21.4%
CSc1ncc(C(=O)Nc2ccc(Cl)cc2)c(C)n1 | 14.0 | -1.2% | -2.9% | -2.8% | 39.1* | -5.7%
O=C(COc1ccc(Br)cc1)NCc1ccccn1 | -3.1 | -1.7% | 39.6% | ? | 9.1 | -9.0%
NCCNC(=O)c1c(NC(=O)c2ccccc2)sc2c1CCCC2 | 23.8* | 0.6% | 22.5% | -8.6% | 45.9 | -7.1%
Cc1cc(NC(=O)c2ccccc2)sc1C | 33.2* | / | -9.0% | -6.5% | 55.7* | /
Cc1cc(C)n(-c2ncccc2[N+](=O)[O-])n1 | -1.7 | 0.4% | -6.3% | 0.5% | 7.6 | 0.2%
CCC(=O)Nc1sc2c(c1C(=O)N(C)C)CCCCC2 | -4.1 | 8.2% | 2.8% | -14.5% | -4.2 | -10.8%
O=C1NC(=O)N(Cc2ccc(F)cc2)C(=O)/C1=C\C=C\c1ccco1 | -1.6 | -3.0% | -15.0% | 5.6% | 11.3 | -49.0%
COc1ccc2nc(SCC(=O)c3ccco3)[nH]c2c1 | 48.2* | 2.0% | -7.0% | 6.6% | 62.6* | -9.5%
OCCN1CCN(CCCN2c3ccccc3Sc3ccc(C(F)(F)F)cc32)CC1 | -7.2 | -0.2% | -26.8% | -5.7% | -24.7 | 197.0%
SMILES | Cycloheximide cs | SARS PLpro yeast | AMA1 RON2 block | AmpC inh detg | Shiga inhibitor | AmpC no deterg
Cc1ccccc1NC(=O)Nc1ccc2c(c1)CCC2 | 28.3* | ? | 0.0% | ? | 103.5* | -18.5%
COc1cccc(NC(=S)N/N=C2\CC3CCC2(C)C3(C)C)c1 (stereo not given) | 41.0* | 0.8% | 45.5% | ? | 78.0* | -14.0%
CCC(Oc1ccccc1)C(=O)NCc1ccc(S(N)(=O)=O)cc1 (stereo not given) | -2.1 | 6.7% | 21.6% | ? | 1.8 | -29.7%
CC(C)CC(NS(=O)(=O)c1ccc2c(c1)oc(=O)n2C)C(=O)NC1CCCc2ccccc21 (stereo not given) | -4.3 | -4.3% | 5.8% | -13.4% | -13.7 | -26.2%
Cc1cccc(C(=O)Nc2cccc(Br)c2)c1[N+](=O)[O-] | 9.3* | -0.4% | 0.0% | 8.2% | 6.9 | -32.4%
COc1ccc(S(=O)(=O)Nc2nnc(CC(C)(C)C)s2)cc1 | -3.7 | 3.5% | 17.2% | 3.0% | 14.6 | -18.2%
Cc1ccc(NC(=O)C2CC(=O)N(c3ccc4c(c3)OCCO4)C2)cc1S(=O)(=O)N(C)C (stereo not given) | / | -3.2% | -2.8% | -10.1% | / | -7.1%
Cc1ccc(NC(=O)C2C(=O)N(CCO)C3(C)CC2c2ccccc2O3)cc1 (stereo not given) | 22.4* | 3.3% | 2.3% | -8.7% | 32.0 | -25.5%
CC1(C)CC(=O)C(N=Nc2ccc3ncsc3c2)=C(O)C1 | 29.0* | / | -3.5% | -3.2% | 48.7* | /
CS(=O)(=O)N1CCCCC1c1cc(C(=O)Nc2ccccc2)no1 (stereo not given) | / | / | -6.9% | / | / | /
CCn1cnc2cc(NCc3nc4ccccc4n3Cc3ccccc3)ccc21 | 32.6* | -20.3% | 9.5% | -11.7% | 50.4* | 43.6%
O=C(CN1C(=O)S/C(=C\c2ccc(O)cc2)C1=O)c1ccccc1 | 36.4* | 0.4% | -11.0% | -3.8% | 19.6* | -47.2%
CN(C)c1ccc(C(c2ccc(N(C)C)cc2)c2ccc([N+](=O)[O-])cc2)cc1 | -3.5 | -1.9% | 8.91µM* | -11.9% | 3.7 | -25.4%
Clc1ccc(C2=NN(c3ccccc3)C(c3ccco3)C2)cc1 (stereo not given) | 44.1* | -1.0% | 33.7% | -4.0% | 75.2* | -28.0%
CC(=O)Nc1cccc(NC(=O)CSc2nc(C)c(C)c(C)c2C#N)c1 | 11.2* | -3.4% | 5.0% | -10.7% | -2.5 | -17.6%
COC(=O)c1sc(N)c(C(=O)OC)c1CSc1nnc(-c2ccccc2Cl)n1C | -0.9 | 2.3% | -1.9% | -12.8% | -4.3 | -12.5%
COc1ccc(C(=O)NCCc2csc(-c3ccc(Cl)cc3)n2)cc1 | / | / | / | 7.4% | / | /
c1ccc2sc(NCC3CCCO3)nc2c1 (stereo not given) | 38.4* | -1.6% | -10.7% | -6.6% | 133.9* | -22.3%
O=C(O)C(Cc1ccccc1)N1C(=O)CCC1=O (stereo not given) | -1.6 | 0.3% | -2.1% | 2.3% | -9.0 | -34.1%
CCCCCCC#Cc1ccc2c(c1)COc1c3ccccc3nn1-2 | 3.2 | 1.0% | -5.0% | -4.6% | 18.3 | -10.3%
Cc1ccc(-c2noc(CSc3ccccc3)n2)cc1 | 33.3* | -10.0% | 84.2% | -1.6% | 76.6* | -26.8%
COc1cccc(C(=O)NC(=S)Nc2cccnc2)c1 | 25.9* | -19.2% | 49.0% | -14.9% | 42.7* | -17.6%
CC1CCC(NC(=O)c2ccc(NS(=O)(=O)c3ccc4[nH]c(=O)[nH]c4c3)cc2)CC1 (stereo not given) | / | / | 10.8% | 1.2% | / | -3.6%
O=C(Nc1ccc(Cl)cc1)c1ccc2c(c1)S(=O)(=O)c1ccccc1C2=O | / | / | -6.1% | / | / | /
Nc1nc(CSC(=S)N2CCN(c3ccccc3)CC2)nc(Nc2ccc(F)cc2)n1 | 7.6 | -20.7% | ? | 0.4% | -8.1 | -45.7%
